Test results: PubChem BioAssay (NCATS)
Inconclusive results are not listed. Calls of active or inactive are those of the source. Unless noted, calls come from the whole dose curve; as a rule, active = well fitted curve in the direction sought with a large enough effect; inconclusive = small, poorly fitted or top-dose-only effect, or another doubt; inactive = no such curve, though single readings can be large; an effect the other way counts as inactive or inconclusive.

What was measured:
[1] = Cell Viability - Hek293 (AID 427;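 active = compounds whose dose-response curve shows a full or clear partial loss of cell viability, called from curve shape rather than a numeric limit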;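 note: potency is the fitted concentration of half-maximal effect; cells exposed to compound for 40 hours at 37 °C before reading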); conditions: qHTS
Outline: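 HEK293 cells in complete medium were exposed to compound for 40 hr at 37 °C, then cellular ATP was read by CellTiter-Glo luminescence. Data were normalized to DMSO (basal) and 100 uM tamoxifen (100% inhibition), and AC50 came from Hill fits.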

[2] = Cell Viability - SK-N-SH (AID 435; calls by dose curve; note: potency is the fitted concentration of half-maximal effect); conditions: SK-N-SH neuroblastoma cell viability qHTS
Outline: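 qHTS cytotoxicity: CellTiter-Glo ATP luminescence after 40 h compound exposure of human neuroblastoma SK-N-SH cells at 37 °C. AC50 derived by Hill-equation fitting, with DMSO as basal and 100 uM tamoxifen as full inhibition.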

[3] = Cell Viability - N2a (AID 540); conditions: N2a mouse neuroblastoma cell viability; activity change, negative = cytotoxicity: at 92.2 µM (top of the series); note: nearly all actives have a fitted effect of over 45% in size; note: potency is the fitted concentration of half-maximal effect;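 for activity change, negative = cytotoxicity: plate controls were DMSO alone for no effect and tamoxifen control for full effect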
Outline: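 CellTiter-Glo ATP luminescence, read 20 min after reagent at room temperature, reported viability following 40 h compound treatment at 37 °C. N2a mouse neuroblastoma cells seeded 1500/well; Hill equation gave AC50.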

[4] = Cellular Toxicity (caspase-3) Mesangial (AID 660); conditions: mesangial cells, normalized: DMSO 0%, 100 µM tamoxifen 100%; series mostly up to 91.7 µM;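 note: combined caspase 3 and 7 activity read by Caspase-Glo luminescence; cells exposed to compound for 16 h before the caspase read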
Outline: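 Caspase 3/7 activation measured by Caspase-Glo 3/7 luminescence (20 min, room temperature) following 16 h exposure of mesangial cells (1000/well); AC50 from Hill-equation fit, normalized to DMSO and 100 uM tamoxifen.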

[5] = Cellular Toxicity (caspase-3) Hek293 (AID 664); conditions: HEK293 caspase-3 activation, DMSO = 0%, 100 µM tamoxifen = 100%; at 92.2 µM (top of the series);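 note: cells exposed to compound for 16 h at 37 °C before readout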
Outline: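 Concentration-response qHTS: caspase 3/7 activation measured by luminescent aminoluciferin substrate cleavage after 16 h compound exposure of Hek 293 cells. AC50 from Hill equation, with DMSO as basal and 100 uM tamoxifen as 100%.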

[6] = MultiTox-Fluor Cytotoxicity Assay - LYMP1-001 - Dead Cells (AID 946); conditions: LYMP1-001 lymphoblastoid cells, dead-cell protease fluorescence; series mostly up to 92.2 µM;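 note: 0% = DMSO and 100% = tetraoctylammonium bromide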
Outline: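 LYMP1-001 lymphoblastoid cells (2500/well) treated 16 h at 37 C. Dead-cell protease cleavage of bis-AAF-R110 read at Ex/Em 485/520. Normalized to DMSO and 15 uM tetraoctylammonium bromide; AC50 from Hill fits.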

[7] = Cell Viability - LYMP1-002 - Assay at 16 hr (AID 948); conditions: LYMP1-002 lymphoblastoid cell viability; series mostly up to 92.2 µM;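 note: 0% = DMSO alone and full effect = 92 µM tetraoctylammonium bromide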
Outline: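 ATP luminescence (CellTiter-Glo) was measured after 16 hr compound exposure at 37 C of 2500 lymphoblastoid LYMP1-002 cells per well. Concentration-response curves were fitted with the Hill equation to give AC50.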

[8] = MultiTox-Fluor Cytotoxicity Assay - LYMP1-002 - Dead Cells (AID 960); conditions: LYMP1-002 lymphoblastoid cells, dead-cell protease fluorescence; series mostly up to 46.1 µM;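 note: 0% = DMSO and 100% = tetraoctylammonium bromide; nearly all actives have a fitted effect of over 60% in size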
Outline: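 Dead-cell fluorescence (Ex/Em 485/520) after 16 h compound exposure at 37 C of LYMP1-002 lymphoblastoid cells in complete medium; AC50 by Hill equation, with data scaled between DMSO and 15 uM tetraoctylammonium bromide.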

[9] = Cell Viability - LYMP2-003 (AID 965); conditions: LYMP2-003 lymphoblastoid cell viability; series mostly up to 92.2 µM;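 note: cells exposed to compounds for 24 h before reading; 0% = DMSO only and full effect = 92 µM tetraoctylammonium bromide; nearly all actives have a fitted effect of over 50% in size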
Outline: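 CellTiter-Glo luminescence quantified ATP loss after 24 h compound treatment of LYMP2-003 lymphoblastoid cells at 37 C. Titration series were fitted with the standard Hill equation to give AC50.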

[10] = Cell Viability - LYMP2-026 (AID 989); conditions: LYMP2-026 lymphoblastoid cell viability, qHTS; series mostly up to 92.2 µM; note: % is set by controls: 0 for no effect and ±100 for the full control effect; nearly all actives have a fitted effect of over 50% in size
Outline: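 Cytotoxicity read as ATP-dependent luminescence (CellTiter-Glo, 30 min room temperature) after 24 h compound treatment at 37 C. LYMP2-026 lymphoblastoid line seeded at 2500 cells/well; AC50 derived by standard Hill equation.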

[11] = target: Thyroid hormone receptor beta (Homo sapiens) (UniProt P10828); experiment: qHTS assay for small molecule agonists of thyroid hormone receptor beta signaling (AID 588545; calls by dose curve); conditions: TR-UAS-bla GripTite HEK 293, beta-lactamase ratio, agonist mode, 18 h; series mostly up to 76.7 µM
Sequence of Thyroid hormone receptor beta (Homo sapiens) (P10828 whole entry, looked up): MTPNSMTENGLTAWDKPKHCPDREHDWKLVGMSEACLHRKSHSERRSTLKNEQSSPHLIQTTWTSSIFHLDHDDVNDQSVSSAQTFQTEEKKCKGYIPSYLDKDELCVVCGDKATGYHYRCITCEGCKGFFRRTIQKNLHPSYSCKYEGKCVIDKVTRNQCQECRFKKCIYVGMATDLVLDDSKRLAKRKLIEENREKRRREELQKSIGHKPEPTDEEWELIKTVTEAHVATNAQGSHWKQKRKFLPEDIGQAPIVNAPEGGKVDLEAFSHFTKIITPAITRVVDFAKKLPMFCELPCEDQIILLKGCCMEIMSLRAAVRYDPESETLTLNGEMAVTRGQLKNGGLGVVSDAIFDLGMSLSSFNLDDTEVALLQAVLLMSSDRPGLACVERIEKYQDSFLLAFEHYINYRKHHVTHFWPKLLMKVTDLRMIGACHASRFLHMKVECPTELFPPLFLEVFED
Outline: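 HEK 293 TR-UAS-bla; agonist mode; 18 hrs, 37 C; CCF4, ex 405/em 460 and 530 nm; norm. T3 10 nM = 100%, DMSO = 0%; Hill fit → EC50, efficacy.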

[12] = target: Retinoic acid receptor RXR-alpha (Homo sapiens) (UniProt P19793); experiment: qHTS assay for small molecule antagonists of retinoid X receptor alpha signaling (AID 588546; active = well fitted inhibition curve with a large enough effect in the signal ratio, with a control signal flat, not every such curve was filed as active; the % refers to the signal ratio;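 note: cells stimulated with 9-cis-retinoic acid as agonist; % is set by controls: 0 for no effect and ±100 for the full control effect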); conditions: HEK293T RXRa-UAS-bla, beta-lactamase ratio, antagonist mode
Sequence of Retinoic acid receptor RXR-alpha (Homo sapiens) (P19793 whole entry, looked up): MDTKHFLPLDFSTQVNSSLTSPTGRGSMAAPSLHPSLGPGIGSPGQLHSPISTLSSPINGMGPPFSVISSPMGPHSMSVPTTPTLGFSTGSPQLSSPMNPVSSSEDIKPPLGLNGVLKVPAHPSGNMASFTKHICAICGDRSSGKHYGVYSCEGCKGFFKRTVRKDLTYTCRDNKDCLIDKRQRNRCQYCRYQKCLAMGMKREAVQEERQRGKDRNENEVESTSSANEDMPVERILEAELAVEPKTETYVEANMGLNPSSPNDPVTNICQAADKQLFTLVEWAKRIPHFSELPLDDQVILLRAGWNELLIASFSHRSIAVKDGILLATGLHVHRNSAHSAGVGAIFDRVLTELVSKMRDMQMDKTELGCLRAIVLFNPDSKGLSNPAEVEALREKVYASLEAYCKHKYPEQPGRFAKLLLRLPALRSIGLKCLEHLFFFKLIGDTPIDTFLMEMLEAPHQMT
Outline: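 Beta-lactamase reporter inhibition, read as CCF4 fluorescence ratio (ex 405, em 460/530 nm) after 2 h at RT. HEK293T UAS-bla cells, 2500/well, were stimulated with 9-cis-RA at 500 or 100 nM final alongside test compound for 18 h at 37 C.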

[13] = target: Tumor necrosis factor (Homo sapiens) (UniProt P01375); experiment: qHTS assay to identify small molecules that stimulate Tumor Necrosis Factor-alpha (TNF-alpha) secretion (AID 651757; active = well fitted curve in the direction sought with a large enough effect in the signal ratio; the % refers to the signal ratio; note: 0% is about no effect); conditions: Human cells, HTRF 665/615 ratio; series mostly up to 92.2 µM
Sequence of Tumor necrosis factor (Homo sapiens) (P01375 whole entry, looked up): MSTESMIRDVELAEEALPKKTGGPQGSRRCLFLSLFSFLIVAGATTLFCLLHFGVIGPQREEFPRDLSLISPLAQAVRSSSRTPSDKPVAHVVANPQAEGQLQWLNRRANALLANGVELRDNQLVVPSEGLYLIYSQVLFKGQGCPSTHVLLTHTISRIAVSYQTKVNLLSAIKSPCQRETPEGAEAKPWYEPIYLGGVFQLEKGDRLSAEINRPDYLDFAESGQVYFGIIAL
Outline: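 Secreted TNF-alpha quantified by TR-FRET sandwich of two labeled anti-TNF-alpha antibodies, incubated 3 hr at room temperature. Preceded by 17 hr, 37 C compound treatment of THP-1 cells at 3000 cells/well.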

[14] = target: Nuclear receptor ROR-gamma (Homo sapiens) (UniProt P51449); experiment: qHTS assay for small molecule antagonists of the retinoid-related orphan receptor gamma (ROR-gamma) signaling pathway (AID 651802); conditions: ROR-gamma antagonist cell reporter assay; series mostly up to 92.2 µM; note: nearly all actives have a fitted effect of over 60% in size; note: potency is the fitted concentration of half-maximal effect
Sequence of Nuclear receptor ROR-gamma (Homo sapiens) (P51449 whole entry, looked up): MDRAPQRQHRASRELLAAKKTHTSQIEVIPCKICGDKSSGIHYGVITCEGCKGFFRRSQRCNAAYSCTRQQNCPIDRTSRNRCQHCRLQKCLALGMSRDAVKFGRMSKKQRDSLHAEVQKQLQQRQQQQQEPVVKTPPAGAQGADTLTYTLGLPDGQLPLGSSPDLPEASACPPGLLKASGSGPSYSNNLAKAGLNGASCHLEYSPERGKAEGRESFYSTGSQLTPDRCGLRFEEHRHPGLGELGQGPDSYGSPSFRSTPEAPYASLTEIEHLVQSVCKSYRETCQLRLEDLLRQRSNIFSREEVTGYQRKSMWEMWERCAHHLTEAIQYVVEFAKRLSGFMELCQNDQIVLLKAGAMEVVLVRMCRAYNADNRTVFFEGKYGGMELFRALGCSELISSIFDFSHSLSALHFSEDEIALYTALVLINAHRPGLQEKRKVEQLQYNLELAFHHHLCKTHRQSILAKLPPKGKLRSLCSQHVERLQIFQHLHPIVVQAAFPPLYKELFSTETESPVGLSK
Outline: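 Luminescence (One-Glo, 30 min RT) measured 16 h after compound addition and doxycycline induction at 37C. Reporter: RORE-luciferase under TET-inducible ROR-gamma in CHO cells.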

[15] = Cellular Toxicity (caspase-3) HepG2 (AID 654); conditions: HepG2 caspase-3 activation, luminescence, 0% = DMSO only, 100% = tamoxifen; series mostly up to 92.2 µM;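 note: cells exposed to compound for 16 hours before reading; 0% = DMSO alone and 100% = caspase signal from 100 µM tamoxifen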
Outline: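 Caspase 3/7 activation is measured as a luminescence increase (aminoluciferin substrate) after 16 h compound exposure of human hepatocarcinoma HepG2 cells. AC50 values are Hill fits, scaled between DMSO baseline and 100 uM tamoxifen stimulation.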

[16] = Cell Viability - LYMP2-024 (AID 988); conditions: LYMP2-024 lymphoblastoid cell viability; series mostly up to 92.2 µM; note: nearly all actives have a fitted effect of over 60% in size; note: potency is the fitted concentration of half-maximal effect;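 for activity change, negative = cytotoxicity: plate controls were DMSO only for no effect and 92 µM tetraoctylammonium bromide for full effect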
Outline: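 Cytotoxicity was taken as a decrease in ATP (CellTiter-Glo luminescence) after 24 hr compound exposure at 37 C of LYMP2-024 lymphoblastoid cells, 2500 cells/well. Concentration-response data were fitted to the Hill equation to give AC50.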

[17] = Cell Viability - LYMP1-002 - Assay at 24 hr (AID 993); conditions: LYMP1-002 lymphoblastoid cells viability; series mostly up to 92.2 µM; note: % is set by controls: 0 for no effect and ±100 for the full control effect
Outline: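 qHTS cytotoxicity at 24 h: CellTiter-Glo ATP luminescence in lymphoblastoid line LYMP1-002 incubated with compound at 37 °C. Concentration-response modeled with the Hill equation for AC50; tetraoctylammonium bromide served as positive control.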

[18] = qHTS assay for small molecule agonists of retinoid X receptor alpha signaling (AID 588544); conditions: HEK293T RXRa-UAS-bla, beta-lactamase reporter, 18 h; 530 nm emission
[19] = qHTS assay for small molecule agonists of the antioxidant response element (ARE) signaling pathway measured by Nrf2-dependant transcriptional activity (AID 720636; active = well fitted curve in the direction sought with a large enough effect in the repeat runs; an effect the other way counts as inactive or inconclusive;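 note: HepG2 cells with an ARE-driven luciferase reporter; % of control where 0% means no effect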); conditions: ARE-luc HepG2, Nrf2 luciferase reporter, 16 h; series mostly up to 92.4 µM
Outline: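 ONE-Glo luminescence, read 30 min after reagent addition at room temperature, reflected ARE reporter activity in HepG2 cells that had been incubated with compound for 16 hr at 37 C in 1% dialyzed FBS.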

[20] = qHTS assay for cell viability of the p53RE-bla HCT-116 cell line (AID 743292); conditions: p53RE-bla HCT-116 viability, ATP luminescence, 16 h; series mostly up to 95 µM; note: nearly all actives have a fitted effect of over 55% in size; note: potency is the fitted concentration of half-maximal effect; for activity change, negative = cytotoxicity: % is set by controls: 0 for no effect and ±100 for the full control effect
Outline: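 After plating at 4,000 cells per well and a 5 h rest at 37 C, HCT-116 cells carrying p53RE-bla received test chemicals in DMSO. Sixteen hours later at 37 C, CellTiter-Glo was added and luminescence recorded following 30 min at room temperature.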

Nc1cccc2ccccc12
inactive: Potency [1] > 92 µM | Potency [2] > 92 µM | Potency [3] | outcome [4] | outcome [6] | outcome [7] | Potency [8] | Potency [9] | Potency [10] | Potency [11] | max response [12] -9% | outcome [13] | Potency [14]
active: caspase-3 activation [5] 156%

C=CC(=O)OC
inactive: Potency [1] > 92 µM | Potency [2] > 92 µM | Potency [3] | outcome [15] | caspase-3 activation [5] 2% | outcome [6] | outcome [7] | Potency [8] | Potency [16] | Potency [10] | Potency [17] | Potency [11] | max response [12] -3.6% | outcome [13] | Potency [14] | Potency [19] | Potency [20]
-10.9%: max response [18]

Clc1ccc(C(c2ccccc2Cl)C(Cl)(Cl)Cl)cc1 (stereo unspecified)
inactive: outcome [15] | outcome [4] | outcome [6] | outcome [7] | Potency [9] | Potency [16] | Potency [10] | Potency [17] | Potency [11] | max response [12] -26% | outcome [13] | Potency [19]
active: Potency [20] 50.1 µM

Clc1ccc(C(Cl)(Cl)Cl)cc1Cl
-3.09%: max response [18]
inactive: Potency [1] > 92 µM | Potency [2] > 92 µM | Potency [3] | outcome [15] | caspase-3 activation [5] 1.11% | outcome [6] | Potency [9] | Potency [16] | Potency [10] | Potency [17] | max response [12] -3.13% | outcome [13] | Potency [14] | Potency [19] | Potency [20]

BrCC(Br)(Br)Br
active: Potency [16] 12.6 µM
inactive: Potency [2] > 92 µM | outcome [15] | caspase-3 activation [5] 7.98% | outcome [6] | outcome [7] | Potency [8] | Potency [9] | max response [12] 23.1% | outcome [13] | Potency [19] | Potency [20]
19.6%: max response [18]

Oc1cc(Cl)c(Cl)c(Cl)c1Cl
inactive: outcome [15] | outcome [4] | caspase-3 activation [5] 8.07% | outcome [6] | outcome [7] | Potency [9] | Potency [16] | Potency [10] | Potency [17] | Potency [11] | Potency [19] | Potency [20]
active: Potency [3] 31.6 µM | Potency [14] 23.7 µM

O=C(O)CBr
-13.9%: max response [18]
inactive: Potency [1] > 92 µM | Potency [2] > 92 µM | Potency [3] | outcome [15] | outcome [4] | outcome [6] | outcome [7] | Potency [16] | Potency [10] | Potency [17] | Potency [11] | max response [12] -0.759% | outcome [13] | Potency [14] | Potency [19] | Potency [20]

O=C(O)C(Br)Br
inactive: Potency [1] > 92 µM | Potency [3] | outcome [15] | outcome [4] | caspase-3 activation [5] -1.18% | outcome [6] | Potency [8] | Potency [9] | Potency [16] | Potency [10] | Potency [17] | max response [12] 6.61% | outcome [13] | Potency [14] | Potency [20]
-1.1%: max response [18]
